Drawing on PubChem BioAssay AID652067 (The Scripps Research Institute Molecular Screening Center, 2013), this text covers activation for 57 compounds.

Molecules are shown by their SMILES. About 5,400 (1.5%) of roughly 370,000 compounds were called active. The full list was thinned out, with actives kept by preference. Unmarked numbers belong to inactive results.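 Rule for the calls: active = activation above the mean of all tested compounds plus 3 SD (cut at about 5.5% in these data); inactive = the rest.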

The test deals with DAF-12 nuclear receptor (Haemonchus contortus). Briefly: H. contortus DAF-12 nuclear receptor activators, primary screen, cell-based, luminescence, HEK293, lit1-tk-luc reporter (AID 652067).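 Note: 100% = response to 3 µM Δ7-dafachronic acid high control.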 The note with it: HEK293 hcDAF-12 lit1-tk-luc reporter, at 6.8 µM, active compounds read high, 0% DMSO, 100% Δ7-dafachronic acid.
With `CCOc1ccc(NC(=O)CSc2ncnc3c2sc2ccccc23)cc1`, the activation was 2.39%. In the case of `COC(=O)C1=C(C)N(Cc2ccccc2C(F)(F)F)C(=NCc2ccc(C(F)(F)F)cc2)NC1c1ccc(F)cc1` (configuration not stated) it was -0.44%; in that of `Cc1ccc(NC(=O)c2cc3ccccc3o2)cc1`, 10.5% (active).

With `O=C(N=C1SC2CS(=O)(=O)CC2N1c1cc(Cl)ccc1Cl)C1CC1` (configuration not stated), the activation was -1%. In the case of `O=C(CSc1nc2ccccc2s1)N=Nc1c(O)[nH]c2ccccc12` it was -1.5%; in that of `CCOC(=O)c1c(NC(=O)C(C)Sc2c[nH]c3ccccc23)sc2c1CCC2` (configuration not stated), 5.61% (active); in that of `CN1CCN(CCNC(=O)Nc2ccccc2[N+](=O)[O-])CC1`, -0.05%. In the case of `O=C(O)c1n[nH]nc1-c1ccccc1`, the activation was -0.64%. As to `CN(C(=O)Cn1nnc(-c2ccc(F)cc2)n1)C1CCS(=O)(=O)C1` (configuration not stated), the activation is 0.43%. In the case of `Cc1ccc(C(=O)Nc2nnc(C3=COCCO3)o2)cc1C` it was 1.47%; in that of `O=C(Nc1ccccc1F)c1ccccc1-c1ccccc1`, -2.35%. In the case of `O=C(CNS(=O)(=O)c1ccccc1F)N1CCN(c2ccccn2)CC1` it was -0.84%; in that of `COc1ccc(C2CC(c3ccccc3)=NN2C(=O)c2ccc(Cl)c([N+](=O)[O-])c2)cc1` (configuration not stated), 0.35%; in that of `Cc1cc(CN(C)C(=O)c2cc(COc3ccc(C)c(C)c3)on2)n[nH]1`, -1.73%. In the case of `O=C(NCCCc1ccccc1)[C@H](Cc1ccccc1)NC1(C(=O)NCCc2c[nH]c3ccccc23)CCC1` it was 1.93%; in that of `NS(=O)(=O)c1ccccc1NC(=O)c1c(O)c2ccccc2[nH]c1=O`, 15.2% (active). Consider `CN(C)c1ccc(NC(=O)NC2CCCCN(Cc3ccc(Cl)cc3)C2=O)cc1` (configuration not stated), for which the activation is -0.06%. The result for `NC(=S)N/N=C/c1coc2cc(Cl)ccc2c1=O` reads 5.81% (active); that for `Nc1ncnc2c1ncn2[C@@H]1O[C@H](C(=O)N[C@@H](CCc2ccccc2)C(=O)N2CCCN(Cc3cccs3)CC2)[C@@H](O)[C@H]1O`, -0.84%; that for `COC(=O)[C@@]12CCCCC3=C1N(CCC3)C(=O)[C@H]2CC(=O)NCc1cccc2ccccc12`, -2.45%.

With `CN1C(=O)C2CC(O)C(SC3CC4C(=O)N(C)C(=O)C4CC3O)CC2C1=O` (configuration not stated), the activation was 0.52%. In the case of `Clc1ccccc1-c1cc(COc2ccc3ccccc3c2)no1` it was -2.26%; in that of `O=C(NCc1ccccc1)[C@@H]1CCCN1C(=O)[C@H]1CCCN1C(=O)c1cccc(Cl)c1`, -0.09%. In the case of `O=C(O)CC(CC(=O)N1CCOCC1)c1ccccc1` (configuration not stated) it was -2.07%; in that of `CC(CC(=O)Nc1ccccc1)n1ccnc1` (configuration not stated), 5.72% (active). Consider `COc1ccc(Cn2cc(CN3[C@@H](CC(C)C)COc4cc(Br)ccc4S3(=O)=O)nn2)cc1`, for which the activation is -0.96%.

On to `c1ccc(-c2csc(N3CCc4ccccc4C3)n2)cc1`, for which the activation was 1.49%. The result for `N[C@@H](Cc1ccccc1)C(=O)N1CCC[C@@H]1C(=O)N1CCC2CCN(S(=O)(=O)c3ccccc3)CC21` (some centres not stated) reads -1.99%; that for `Cc1ccc(S(=O)(=O)Nc2nc3ccccc3nc2N2CCc3ccccc3C2)cc1`, 6.92% (active); that for `Cc1ccc(-n2c(SCC(=O)Nc3ccc4c(c3)OCO4)nnc2-c2ccccn2)cc1`, -2.82%. Take `Cc1ccccc1Nc1nnc(SCC(=O)c2cc3ccccc3o2)s1`: the activation is 7.93% (active). In the case of `COCc1ccc(C(=O)N2CCc3c([nH]c4ccccc34)C2c2ccccn2)s1` (configuration not stated) it was 0.63%.

On to `COc1ccc(CC(=O)NCc2nnc(SCC(=O)Nc3nccs3)n2C)cc1`, for which the activation is -1.09%. In the case of `N[C@@H](Cc1ccccc1)C(=O)N1CCOCC1` it was -1.46%. The result for `CC(=O)Nc1ccc(S(=O)(=O)NC2Cc3ccccc3C2)cc1` reads -1.07%; that for `Cc1nc(SCC(=O)NC2CCCC2)[nH]c(=O)c1C`, 5.79% (active); that for `Clc1ccc(-n2c(COc3ccccc3)nnc2SCc2nc3ccccc3[nH]2)cc1`, -0.51%. In the case of `CCOC(=O)[C@@]12CN(C(=O)OC(C)(C)C)CC=C1N(Cc1ccc(OC)cc1)C(=O)[C@H]2CC(=O)NCc1ccc(OC)c(OC)c1` it was -1.83%; in that of `Cc1ccc(NC(=O)c2cc([N+](=O)[O-])ccc2Cl)c(O)c1`, 6.38% (active).

As for `CCOC(=O)c1ccccc1C(=O)N1CCOCCOCCOCC1`, the activation is 6.11% (active).

As to `CCOC(=O)/C=C/c1ccccc1O`, the activation is -0.51%. In the case of `Cc1ccc2cccc(OCCCOc3ccccc3CO)c2n1` it was -0.62%; in that of `CC(=O)Nc1ccc(NC(=O)COc2ccccc2C(=O)Nc2cccc(Cl)c2Cl)cc1`, 5.68% (active); in that of `CCCCNC(=O)C[C@H]1C[C@@]2(C(=O)OC)C(=C[C@H](COCc3ccccc3)O[C@@H]2C)N(Cc2ccc(Cl)cc2Cl)C1=O`, -3.26%. The result for `Cc1cccc(-n2nc3c(c2NC(=O)c2cc4ccccc4o2)CS(=O)(=O)C3)c1` reads 1.51%. Consider `C/C(=N\NC(=O)OC(C)(C)C)c1ccc[nH]1`, for which the activation is 1.29%.

Turning to `O=C(O)CN1c2cccc3cccc(c23)S1(=O)=O`, the activation was 7.97% (active).

`Cc1nc2ccc(NC(=O)C(F)(F)F)cc2o1`: the activation is 0.11%. In the case of `CCCCCCCCN1C(=O)[C@@H](CC(=O)NCCCC)C[C@@]2(C(=O)OC)C1=C[C@H](C(C)(C)C)O[C@@H]2C` it was 2.12%; in that of `CC(=O)/C(=N\Nc1ccc(Cl)cc1Cl)Sc1cccc2cccnc12`, -1.47%. In the case of `Cc1cnc(NC(=O)Cn2cnc3c2c(=O)n(C)c(=O)n3C)s1` it was -1.32%; in that of `C=CCn1c(=O)c(C(=O)Nc2ncccc2O)c(O)c2ccccc21`, -0.68%. The result for `CCN1CCN(C(=O)C2(NC(=O)Nc3cccc(F)c3)CCCCC2)CC1` reads -1.58%; that for `O=C(Nc1c(Cl)c(C2CC2)nn1-c1ccccc1)C(Cl)(Cl)Cl`, -0.16%.

For `COc1cccc(-c2nc(CS(=O)(=O)CC(=O)NCCc3ccc(OC)c(OC)c3)c(C)o2)c1`, the activation was -1.4%. The result for `COc1ccc(S(=O)(=O)Nc2ccc3c(c2)C(=O)N([C@H](C)CO)C[C@H](C)[C@@H](CN(C)C)OCCCC[C@H](C)O3)cc1` reads -1.41%; that for `Fc1ccc(-c2ccc(CNCc3ccccn3)o2)cc1Cl`, 0.05%.
